# PubChem BioAssay (EPA / NIEHS)
# Calls of active or inactive are those of the source. How the source made its calls: active means hit-call score of the fitted dose curve at least 0.9, where 1 is the maximum; inactive means score below 0.9.
# Tests used:
# Conditions in all cases: mRNA level, 48 h; actives raise or lower the signal
# [1] = read-out: Bcl-2 (BID) gene, BID (gene 637); test: LTEA_HepaRG_BID: Life Technologies and Expression Analysis (LTEA) Assay for Bcl-2 (BID) gene using HepaRG (AID 2283476)
# In short: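 Duplicate 48 h treatments of HepaRG cells in serum-free induction medium spanned 100 uM downward in half-log steps, 0.5% DMSO. Transcript change quantified by qRT-PCR against three housekeeping genes, fitted up or down versus DMSO.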
# [2] = read-out: Caspase-3 (Homo sapiens) (UniProt P42574); test: LTEA_HepaRG_CASP3: Life Technologies and Expression Analysis (LTEA) Assay for cysteine-aspartic acid protease (CASP3) using HepaRG (AID 2283477)
# In short: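 Differentiated human HepaRG cells in serum-free induction medium were exposed 48 h to 8-point half-log concentrations from 100 uM (0.5% DMSO vehicle). CASP3 mRNA was measured by qRT-PCR, normalised to ACTB, GAPDH and POLR2A, with bidirectional fitting against DMSO.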
# [3] = read-out: Cytochrome P450 (CYP24A1), CYP24A1 (gene 1591); test: LTEA_HepaRG_CYP24A1: Life Technologies and Expression Analysis (LTEA) Assay for Cytochrome P450 (CYP24A1) using HepaRG (AID 2283478)
# In short: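 Differentiated HepaRG cells, pre-cultured 48 h, were exposed in duplicate for 48 h in serum-free induction medium to 8 half-log concentrations (top 100 uM, 0.5% DMSO). CYP24A1 mRNA was quantified by TaqMan qRT-PCR, normalized to ACTB/GAPDH/POLR2A, fitted bidirectionally versus DMSO.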
# [4] = read-out: Cytochrome P450 (CYP1A2), CYP1A2 (gene 1544); test: LTEA_HepaRG_CYP1A2: Life Technologies and Expression Analysis (LTEA) Assay for Cytochrome P450 (CYP1A2) using HepaRG (AID 2283479)
# In short: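 Differentiated human HepaRG cells in serum-free induction medium were exposed in duplicate for 48 h to 8-point half-log concentrations up to 100 uM in 0.5% DMSO. CYP1A2 mRNA measured by qRT-PCR, normalized to ACTB, GAPDH, POLR2A; bidirectional fit vs DMSO.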
# [5] = read-out: cysteine-aspartic acid protease (CASP8), CASP8 (gene 841); test: LTEA_HepaRG_CASP8: Life Technologies and Expression Analysis (LTEA) Assay for cysteine-aspartic acid protease (CASP8) using HepaRG (AID 2283480)
# In short: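 Concentration-response in duplicate up to 100 uM (half-log steps, 0.5% DMSO) on differentiated HepaRG cultures for 48 h. Expression change of CASP8 mRNA is determined by TaqMan qRT-PCR with housekeeping-gene normalization.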
# [6] = read-out: Cytochrome P450 (CYP2B6), CYP2B6 (gene 1555); test: LTEA_HepaRG_CYP2B6: Life Technologies and Expression Analysis (LTEA) Assay for Cytochrome P450 (CYP2B6) using HepaRG (AID 2283481)
# In short: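 Differentiated HepaRG cells, serum-free induction medium, exposed 48 h in duplicate to 8-point half-log concentrations from 100 uM in 0.5% DMSO. CYP2B6 mRNA by qRT-PCR, normalized to ACTB, GAPDH, POLR2A; bidirectional fit versus DMSO.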
# [7] = read-out: Cytochrome P450 2C19 (Homo sapiens) (UniProt P33261); test: LTEA_HepaRG_CYP2C19: Life Technologies and Expression Analysis (LTEA) Assay for CYP2C19 using HepaRG (AID 2283482)
# In short: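 Differentiated human HepaRG cells were exposed for 48 h in serum-free induction medium to 8 concentrations (top 100 uM, half-log steps, 0.5% DMSO). CYP2C19 mRNA was measured by qRT-PCR, normalized to ACTB/GAPDH/POLR2A, and fitted bidirectionally against DMSO.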
# [8] = read-out: CYP2C8 (gene 1558); test: LTEA_HepaRG_CYP2C8: Life Technologies and Expression Analysis (LTEA) Assay for CYP2C8 using HepaRG (AID 2283483)
# In short: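 This is a transcriptional endpoint in HepaRG cultures: 48 h exposure, highest concentration 100 uM. CYP2C8 mRNA is quantified by TaqMan qRT-PCR.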
# [9] = read-out: CYP2C9 (gene 1559); test: LTEA_HepaRG_CYP2C9: Life Technologies and Expression Analysis (LTEA) Assay for CYP2C9 using HepaRG (AID 2283484)
# In short: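 Eight-point concentration-response (highest 100 uM, half-log dilutions) in HepaRG cells for 48 h; CYP2C9 expression by qRT-PCR normalized to ACTB, GAPDH, POLR2A. Bidirectional fit, DMSO baseline.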
# [10] = read-out: CYP2E1 (gene 1571); test: LTEA_HepaRG_CYP2E1: Life Technologies and Expression Analysis (LTEA) Assay for CYP2E1 using HepaRG (AID 2283485)
# In short: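 CYP2E1 transcript measured by Fluidigm qRT-PCR against three housekeeping genes in human HepaRG cells treated 48 h (top 100 uM, half-log steps, 0.5% DMSO vehicle). Gain or loss fitted relative to DMSO baseline.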
# Caspase-3 (Homo sapiens), sequence (P42574 whole entry, looked up): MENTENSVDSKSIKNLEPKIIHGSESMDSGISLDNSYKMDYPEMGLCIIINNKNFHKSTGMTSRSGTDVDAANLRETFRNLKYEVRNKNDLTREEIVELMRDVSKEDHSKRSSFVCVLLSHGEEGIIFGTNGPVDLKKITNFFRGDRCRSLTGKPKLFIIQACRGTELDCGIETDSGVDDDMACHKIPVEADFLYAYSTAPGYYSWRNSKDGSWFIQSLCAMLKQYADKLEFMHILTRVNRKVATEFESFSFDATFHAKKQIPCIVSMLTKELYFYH
# Cytochrome P450 2C19 (Homo sapiens), sequence (P33261 whole entry, looked up): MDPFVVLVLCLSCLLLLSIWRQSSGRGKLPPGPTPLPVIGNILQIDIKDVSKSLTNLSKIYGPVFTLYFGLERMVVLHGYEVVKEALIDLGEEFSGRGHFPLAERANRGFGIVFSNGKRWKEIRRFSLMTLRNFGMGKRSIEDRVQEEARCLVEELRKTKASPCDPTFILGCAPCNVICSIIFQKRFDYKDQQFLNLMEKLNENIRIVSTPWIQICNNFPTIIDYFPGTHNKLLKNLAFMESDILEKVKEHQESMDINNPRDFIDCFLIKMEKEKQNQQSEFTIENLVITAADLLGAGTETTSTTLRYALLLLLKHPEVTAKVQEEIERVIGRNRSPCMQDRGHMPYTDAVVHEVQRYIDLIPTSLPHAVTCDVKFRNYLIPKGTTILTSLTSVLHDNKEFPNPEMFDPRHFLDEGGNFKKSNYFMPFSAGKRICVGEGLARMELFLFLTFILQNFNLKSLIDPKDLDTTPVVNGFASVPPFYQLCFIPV
compound,measurement,setting,value
CCN(CC)C(=O)c1cccc(C)c1,outcome,[1],inactive
same,outcome,[2],inactive
same,outcome,[3],inactive
same,outcome,[4],inactive
same,outcome,[5],inactive
same,AC50,[6],3.4 µM (active)
same,AC50,[7],12.9 µM (active)
same,AC50,[8],9.19 µM (active)
same,AC50,[9],3.56 µM (active)
same,AC50,[10],13.4 µM (active)
COc1c(Cl)ccc(Cl)c1C(=O)O,outcome,[1],inactive
same,outcome,[2],inactive
same,outcome,[3],inactive
same,outcome,[4],inactive
same,outcome,[5],inactive
same,outcome,[6],inactive
same,outcome,[8],inactive
same,outcome,[9],inactive
same,outcome,[10],inactive
N[C@@H](Cc1cc(I)c(Oc2ccc(O)c(I)c2)c(I)c1)C(=O)O,outcome,[1],inactive
same,outcome,[2],inactive
same,outcome,[3],inactive
same,outcome,[5],inactive
same,AC50,[6],40 µM (active)
same,AC50,[8],46.8 µM (active)
same,AC50,[10],0.00253 µM (active)
C[C@]12C[C@H](O)[C@H]3[C@@H](CCC4=CC(=O)CC[C@@]43C)[C@@H]1CC[C@@H]2C(=O)CO,outcome,[1],inactive
same,outcome,[2],inactive
same,outcome,[3],inactive
same,outcome,[5],inactive
same,AC50,[6],50 µM (active)
same,AC50,[8],50 µM (active)
same,outcome,[10],inactive
CC1(C)C(C=C(Cl)Cl)C1C(=O)OCc1cccc(Oc2ccccc2)c1 (stereo unspecified),outcome,[1],inactive
same,outcome,[2],inactive
same,outcome,[3],inactive
same,AC50,[4],11 µM (active)
same,outcome,[5],inactive
same,AC50,[6],12 µM (active)
same,outcome,[8],inactive
same,outcome,[9],inactive
same,AC50,[10],26.2 µM (active)
CCCN(CCC)C(=O)SCC,outcome,[1],inactive
same,outcome,[2],inactive
same,outcome,[3],inactive
same,outcome,[4],inactive
same,outcome,[5],inactive
same,AC50,[6],11.4 µM (active)
same,outcome,[8],inactive
same,outcome,[9],inactive
same,outcome,[10],inactive
CC(=O)S[C@@H]1CC2=CC(=O)CC[C@]2(C)[C@H]2CC[C@@]3(C)[C@@H](CC[C@@]34CCC(=O)O4)[C@H]12,outcome,[1],inactive
same,AC50,[2],50 µM (active)
same,outcome,[3],inactive
same,outcome,[5],inactive
same,AC50,[6],52.6 µM (active)
same,AC50,[8],82.1 µM (active)
same,AC50,[10],63 µM (active)
CCSC(=O)N(CC(C)C)CC(C)C,outcome,[1],inactive
same,outcome,[2],inactive
same,outcome,[3],inactive
same,outcome,[4],inactive
same,outcome,[5],inactive
same,outcome,[6],inactive
same,outcome,[8],inactive
same,outcome,[9],inactive
same,outcome,[10],inactive
C[C@]12CC[C@@H]3c4ccc(O)cc4C[C@@H](CCCCCCCCCS(=O)CCCC(F)(F)C(F)(F)F)[C@H]3[C@@H]1CC[C@@H]2O (stereo partly specified),AC50,[1],0.0682 µM (active)
same,outcome,[2],inactive
same,outcome,[3],inactive
same,outcome,[4],inactive
same,outcome,[5],inactive
same,AC50,[6],29.9 µM (active)
same,AC50,[8],32.6 µM (active)
same,AC50,[9],28.7 µM (active)
same,AC50,[10],20.2 µM (active)
O=C(c1ccccc1)C1CCCCC1,outcome,[1],inactive
same,outcome,[2],inactive
same,outcome,[3],inactive
same,outcome,[4],inactive
same,outcome,[5],inactive
same,AC50,[6],25 µM (active)
same,outcome,[8],inactive
same,outcome,[9],inactive
same,outcome,[10],inactive
CCCCCOC(=O)COc1cc(N2C(=O)C3=C(CCCC3)C2=O)c(F)cc1Cl,outcome,[1],inactive
same,outcome,[2],inactive
same,AC50,[3],0.00316 µM (active)
same,outcome,[4],inactive
same,outcome,[5],inactive
same,AC50,[6],25.9 µM (active)
same,outcome,[8],inactive
same,outcome,[9],inactive
same,outcome,[10],inactive
c1ccc2[nH]c(-c3cscn3)nc2c1,outcome,[1],inactive
same,outcome,[2],inactive
same,outcome,[3],inactive
same,AC50,[4],23.6 µM (active)
same,outcome,[5],inactive
same,AC50,[6],16.5 µM (active)
same,outcome,[8],inactive
same,outcome,[9],inactive
same,AC50,[10],50 µM (active)
OB(O)O,outcome,[1],inactive
same,outcome,[2],inactive
same,outcome,[3],inactive
same,outcome,[4],inactive
same,outcome,[5],inactive
same,outcome,[6],inactive
same,outcome,[8],inactive
same,outcome,[9],inactive
same,outcome,[10],inactive
CCOC(=O)COc1cc(-n2ncc(C(F)(F)F)c(C)c2=O)c(F)cc1Cl,outcome,[1],inactive
same,outcome,[2],inactive
same,outcome,[3],inactive
same,outcome,[4],inactive
same,outcome,[5],inactive
same,AC50,[6],50 µM (active)
same,outcome,[8],inactive
same,outcome,[9],inactive
same,outcome,[10],inactive
